The record followed here is paper PMC4336329 (PLoS ONE, 2015).

Each structure is given as a SMILES string. In all, about 310,000 compounds went through this assay and about 14,000 (4.5%) showed an effect of 50% or more. Effects have a minus sign here. The entries come from a sample that favours strong results as a whole.
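Also: peak tail current of the secondary pulse compared with the same well before compound.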

Chain of human ether-à-go-go-related gene (hERG) potassium channel (Q12809 whole entry, looked up): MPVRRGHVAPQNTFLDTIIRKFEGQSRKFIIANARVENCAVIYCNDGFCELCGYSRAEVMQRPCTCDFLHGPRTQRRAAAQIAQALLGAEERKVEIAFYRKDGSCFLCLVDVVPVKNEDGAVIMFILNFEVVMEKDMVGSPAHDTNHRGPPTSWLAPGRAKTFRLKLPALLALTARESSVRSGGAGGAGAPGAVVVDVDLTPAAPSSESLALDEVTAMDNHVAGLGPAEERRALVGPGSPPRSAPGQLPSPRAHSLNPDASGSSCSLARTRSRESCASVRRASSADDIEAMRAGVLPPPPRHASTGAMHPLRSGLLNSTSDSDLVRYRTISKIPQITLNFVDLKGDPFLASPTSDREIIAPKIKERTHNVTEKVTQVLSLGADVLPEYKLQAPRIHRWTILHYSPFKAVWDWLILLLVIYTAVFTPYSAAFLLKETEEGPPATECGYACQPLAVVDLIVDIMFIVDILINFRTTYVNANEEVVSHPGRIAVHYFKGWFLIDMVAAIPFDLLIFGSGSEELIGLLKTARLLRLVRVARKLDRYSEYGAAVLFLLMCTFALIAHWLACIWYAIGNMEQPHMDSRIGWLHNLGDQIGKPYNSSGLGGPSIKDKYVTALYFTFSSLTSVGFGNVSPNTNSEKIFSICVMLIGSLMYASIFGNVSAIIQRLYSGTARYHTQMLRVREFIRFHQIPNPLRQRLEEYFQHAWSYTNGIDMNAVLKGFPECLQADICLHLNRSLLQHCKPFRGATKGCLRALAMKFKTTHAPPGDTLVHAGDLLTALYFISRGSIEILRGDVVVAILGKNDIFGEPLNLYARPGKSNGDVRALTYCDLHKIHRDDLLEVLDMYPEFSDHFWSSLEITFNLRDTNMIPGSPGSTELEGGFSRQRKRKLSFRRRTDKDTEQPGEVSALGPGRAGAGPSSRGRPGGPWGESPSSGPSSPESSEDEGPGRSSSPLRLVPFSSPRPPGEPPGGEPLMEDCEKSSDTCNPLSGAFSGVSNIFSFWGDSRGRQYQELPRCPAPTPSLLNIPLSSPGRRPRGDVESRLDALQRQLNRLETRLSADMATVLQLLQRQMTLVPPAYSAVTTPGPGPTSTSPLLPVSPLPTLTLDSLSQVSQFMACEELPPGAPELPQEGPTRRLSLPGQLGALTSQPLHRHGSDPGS

The test has as its target human ether-à-go-go-related gene (hERG) potassium channel (human, UniProt Q12809). The experiment in a line: primary screen, population patch clamp on CHO cells stably expressing hERG; higher = less effect of the substance.
`Cc1cc(S(=O)(=O)Nc2ccc(N(C)C)cc2)c(C)s1`: the “hERG current change (%, negative = inhibition) at 10uM” value is listed as 0.71%.
For `CN(Cc1ccccc1)c1cc(Cl)nc(N)n1` the value was -1.61%; for `COc1ccccc1NC(=O)CN1CC(=O)Nc2ccccc21`, 20.5%; for `O=C(Nc1nnc(-c2ccccc2Cl)s1)c1ccccc1F`, 10.9%.
As for `Cc1cc(=O)oc2cc(OCC(=O)NCc3ccco3)ccc12`, the figure is -6.81%; as for `CN(C)c1cc(-c2ccc(C#N)cc2)oc(=O)c1Cl`, -50.1%.
For `O=C1CCNc2c(Cl)cc(Cl)cc21` the value was -2.74%.
As to `COc1cc(C(=O)OCCCN2CCCN(CCCOC(=O)c3cc(OC)c(OC)c(OC)c3)CC2)cc(OC)c1OC.Cl`, the “hERG current change (%, negative = inhibition) at 10uM” value is on record as -67.8%.
For `CC(C)N1CCN(Cc2ccc3c(c2)OCCO3)CC1CCO` (stereo not shown) the value was 3.63%; for `Cc1ccc(/C=C/C(=O)OCC(=O)Nc2ccc3[nH]c(=O)[nH]c3c2)o1`, 2.52%.
For `O=C(NCCCN1CCOCC1)c1ccc(Sc2ccccc2Cl)c([N+](=O)[O-])c1` the value was -22.7%.
For `COC(=O)c1ccc(COc2ccccc2/C=C/C(=O)c2ccc(OCC(=O)O)cc2)cc1` the value was 3.76%; for `CCCc1ccc(OCC(O)CN2CCN(c3ccccc3)CC2)cc1.Cl` (stereo not shown), -46.5%.
Regarding `COc1cc(CN2CCC(Cc3ccccc3)CC2)c([N+](=O)[O-])cc1OC`, the “hERG current change (%, negative = inhibition) at 10uM” value is recorded as 0.589%.
For the compound `O=C(OCC1OC(n2ncc(=O)[nH]c2=O)C(OC(=O)c2ccccc2)C1OC(=O)c1ccccc1)c1ccccc1` (stereo not shown), the “hERG current change (%, negative = inhibition) at 10uM” value was 14.6%.
As for `O=C(O)c1ccc2c(c1Sc1ccccc1)C(=O)c1ccccc1C2=O`, the figure is -4.82%; as for `C/C(=N\NC(=O)c1c(Br)c(C)nn1C)c1cccc(NC(=O)C2CCC2)c1`, -19.4%.
In the case of `CCCCc1ccc(S(=O)(=O)N2CCN(C(=O)c3ccco3)CC2)cc1`, the “hERG current change (%, negative = inhibition) at 10uM” value is reported as -66.5%.
For `O=C(Cn1ncc2c3ccccc3n(Cc3ccccc3F)c2c1=O)N1CCC2(CC1)OCCO2` the value was -72.8%; for `C1=C(c2ccccc2)Nc2ncnn2C1c1ccccc1` (stereo not shown), -5.26%.
Consider `CCOc1ccccc1CN1CCCC(C(=O)c2ccc(OC)c(OC)c2)C1` (stereo not shown), for which the “hERG current change (%, negative = inhibition) at 10uM” value is recorded as -74.2%.
As for `COc1ccc(C(=O)N=C2SC3CS(=O)(=O)CC3N2Cc2ccccc2)cc1OC` (stereo not shown), the figure is 13.3%.
For `O=C(OCC(=O)N1CCN(C(=O)c2ccco2)CC1)c1cc(-c2ccc(F)cc2)nc2ccccc12` the value was -59.4%; for `OC(CNCCc1ccc(C(F)(F)F)cc1)COc1ccc2ccccc2c1` (stereo not shown), -46.5%.
As for `CCOC(=O)c1ccc(NC(=O)CNC(=O)c2ccco2)cc1`, the “hERG current change (%, negative = inhibition) at 10uM” value was found to be 13.8%.
As for `COC(=O)c1ccccc1NC(=O)C1CCCN(c2nnc(-n3cccc3)s2)C1` (stereo not shown), the figure is -53%; as for `O=C(NCC(c1ccco1)N1CCc2ccccc21)c1ccccc1Cl` (stereo not shown), -60.2%.
As for `CN1CCN(CCCNC(=O)Nc2ccc([N+](=O)[O-])cc2)CC1`, the figure is -7.46%; as for `O=c1c2ccccc2nc(-c2ccccc2)n1CCCN1CCOCC1`, -20.4%; as for `CC(=O)Nc1ccc(SC[C@H](Cc2ccccc2)N2CC[C@@H](O)CCC2=O)cc1`, -7.75%.
For `CCOc1ccc(-n2c(=O)c3ccccc3c3ccccc3c2=O)cc1` the value was 17.8%; for `O=C(COc1ccc2c3c(c(=O)oc2c1)CCC3)Nc1ccc(CCO)cc1`, 21.2%; for `N=c1c(C(=O)NC2CCCCC2)cc2c(=O)n3ccccc3nc2n1Cc1ccccc1`, -69.8%.
For the compound `Clc1ccc(-c2cnc3n2CCCCC3)cc1`, the “hERG current change (%, negative = inhibition) at 10uM” value is -46.4%.
Take `CC(C)Nc1ccc(-n2nc3ccccc3[n+]2[O-])cc1`: the “hERG current change (%, negative = inhibition) at 10uM” value was 6.09%.
For `CCc1ccc(CNC(=O)c2cc3c(C)nc4ccccc4c3o2)cc1` the value was -11.5%.
As for `NC1=NC[C@@H](Cc2ccc(O)cc2)N1CCc1cccc(F)c1`, the figure is 5.43%; as for `CC(=O)Cc1ccccc1OC(=O)c1ccco1`, 23.6%.
As for `O=C1COc2ccc(C(=O)COC(=O)Cc3ccccc3)cc2N1`, the figure is -13%; as for `Cn1c(=O)n(C)c2cc([N+](=O)[O-])c(N3CCN(C(=O)c4cccc(F)c4)CC3)cc21`, -32.7%.
For the compound `CCOCCOC(=O)c1[nH]c2c(c1C)C(=O)CC(c1ccccc1)C2` (stereo not shown), the “hERG current change (%, negative = inhibition) at 10uM” value is reported as 7.35%.
For `O=C(NCC(=O)N1CCN(c2ncc(C(F)(F)F)cc2Cl)CC1)c1ccc(Br)o1` the value was -50.6%; for `CC(=O)c1ccc([N+](=O)[O-])cc1`, 15.7%; for `Cn1c(SCC(=O)OC2CCCCC2)nnc1-c1ccc2c(c1)OCO2`, -19.7%.
For `O=C(NCC(O)c1ccccc1)c1ccc(Cl)c(S(=O)(=O)N2CCCCC2)c1` (stereo not shown) the value was 8.95%; for `CCOC(=O)N1CCC(NC(=O)CS(=O)Cc2nc(-c3ccc(Cl)cc3)oc2C)CC1` (stereo not shown), -47.4%; for `O=C(NC1CCCN(CCc2ccccc2)C1)c1c(F)cccc1F` (stereo not shown), -46.2%.
For `O=C(Nc1nc(-c2ccc(F)cc2)cs1)C1CCN(C(=O)c2ccc(F)cc2)CC1` the value was -54.7%; for `Cc1ccc2[nH]c3c(=O)n(CCC4=CCCCC4)cnc3c2c1`, 4.95%.
For the compound `CCC(=NCCO)c1c(O)n(C2CCCCC2)c(=O)[nH]c1=O`, the “hERG current change (%, negative = inhibition) at 10uM” value stood at -14.6%.
For `Cc1cc(NC(=O)CSc2nc(-c3cccs3)nc3ccccc23)no1` the value was 14.7%; for `Nc1cc2ccccc2oc1=O`, 8.37%.
For `CCOC(=O)CC1COCCN1C(=O)c1cc(COc2ccc(F)cc2Cl)on1` (stereo not shown) the value was -23.2%.
As for `OCCC1CN(Cc2ccc(Oc3ncccn3)cc2)CCN1CCc1ccccc1` (stereo not shown), the figure is -55.2%; as for `N#Cc1nc(-c2ccc(F)cc2)oc1NCCN1CCOCC1`, -0.823%; as for `CCOC(=O)c1ccc(-c2ccc3[nH]c4ccccc4c(=O)c3c2)cc1F`, 13%.
With `O=C(CSc1nn(-c2ccc(F)cc2)c(=S)s1)NC(=O)NCc1ccco1`, the “hERG current change (%, negative = inhibition) at 10uM” value is 2.66%.
As for `Cc1ccc2cc(/C=N/NC(=O)c3ccccc3[N+](=O)[O-])c(Cl)nc2c1`, the figure is -5.33%; as for `Cc1ccc(C(=O)N/C(=C/c2ccc(-c3ccc(Br)cc3)o2)C(=O)NC2CCS(=O)(=O)C2)cc1` (stereo not shown), -6.35%; as for `CCNC(=O)COC(=O)C1CCC(=O)N(c2ccc(OC)cc2)C1c1ccc(OC)cc1` (stereo not shown), -32.2%.
For `CCN(CC)CCCN(Cc1cc2cc(OC)ccc2[nH]c1=O)C(=O)Nc1ccc(F)cc1`, the “hERG current change (%, negative = inhibition) at 10uM” value is -69.9%.
As for `Cc1ccc(Cn2cc(C(=O)NN)c(=O)c3ccc(F)cc32)cc1`, the figure is -51.6%; as for `COC(=O)c1ccc2c(c1)C(=O)/C(=C/c1ccc(O)cc1)O2`, 18.2%.
For `COc1ccc(CNC(=O)CC(C)S(=O)(=O)c2ccc3c(c2)NC(=O)CO3)cc1` (stereo not shown) the value was 10.1%.
For `Cc1onc(-c2ccccc2Cl)c1C(=O)N1CCC(C)CC1` the value was 4%; for `CC(=O)Nc1ccc(SC[C@H](CC(C)C)N2CCN(CC(C)C)CCC2=O)cc1`, -28.1%; for `Cc1ccc(C)c(/C=N/NC(=S)NC(C)C)c1`, 30.3%.
Turning to `COc1cc(CN2CCC(Cc3ccccc3)CC2)cc(OC)c1OC.O=C(O)C(=O)O`, the “hERG current change (%, negative = inhibition) at 10uM” value is listed as -52.8%.
For `CCOc1ccc(-c2nnc(-c3cccs3)o2)cc1OCC` the value was 1.32%; for `CC(C)c1ccc(NC(=O)NCc2ccc3c(c2)OCO3)cc1`, 13.4%; for `O=C(CSc1nnc2n(C3CCCC3)c(=O)c3ccccc3n12)N1CCCCCC1`, -51.1%.
On to `COc1ccccc1CCC(=O)Nc1nc2ccccc2[nH]1`, for which the “hERG current change (%, negative = inhibition) at 10uM” value is reported as 15.7%.
As for `CCN(CC)CCNC(=O)c1[nH]c2ccc(OCc3ccccc3)cc2c1C`, the figure is -74.6%; as for `COc1ccccc1-c1nc(C(=O)NCC2CCCO2)cc2c1[nH]c1ccccc12` (stereo not shown), -29%.
For `CCCNC(=O)Cc1c(C)n(C(=O)c2ccc(Cl)cc2)c2ccc(OC)cc12` the value was 14.6%; for `Cc1ccc(-c2nc(Nc3cccc(O)c3)c3ccccc3n2)cc1`, 11.9%.
As for `Br.CC(C)(C)c1cc(C2=CSC3=NCCN23)cc(C(C)(C)C)c1O`, the figure is -76.2%.
For `O=C(Cn1cnnn1)NCc1ccccc1`, the “hERG current change (%, negative = inhibition) at 10uM” value came out at 29.6%.
As for `CCOC(=O)C1=NN(c2ccccc2)C2=NC(C)=C(C(=O)OC)C(c3cccs3)N12` (stereo not shown), the figure is -5.66%.
For `Cc1cccc(N2CN=C3SCC(=O)N3C2)c1` the value was 0.175%; for `CCN1CCN(CC(=O)Nc2ccc(Cl)c(Cl)c2)C(=O)C1=O`, -5.76%.
For `O=C(NC1CCCN(CCc2ccccc2)C1)c1c[nH]c2ccccc12` (stereo not shown) the value was -68.2%; for `Cc1ccccc1OCC(=O)NCC(c1ccco1)N1CCCCC1` (stereo not shown), -31.4%.
In the case of `CCNS(=O)(=O)c1ccc(CCC(=O)N2CCN(c3cccc(Cl)c3)CC2)cc1`, the “hERG current change (%, negative = inhibition) at 10uM” value was -32.7%.
For `CC(C)c1ccc(S(=O)(=O)N2CCN(C(=O)CN3C(=O)NC(C)(c4ccccc4)C3=O)CC2)cc1` (stereo not shown) the value was -31.6%; for `CN(Cc1nc2ccccc2s1)C(=O)c1ccc(F)cc1`, -61%.
With `COCCn1c(-c2ccco2)csc1=Nc1cccnc1.Cl`, the “hERG current change (%, negative = inhibition) at 10uM” value is -3.9%.
On to `Clc1cccc(CNCCc2c[nH]c3ccccc23)c1.O=C(O)C(=O)O`, for which the “hERG current change (%, negative = inhibition) at 10uM” value is recorded as -14%.
For `Cc1ccc(N2CC(NC(=O)N3CCN(C(=O)c4ccco4)CC3)CC2=O)cc1` (stereo not shown) the value was -52.6%; for `CCN(CC)C(=O)Nc1ccc(C(=O)OC)cc1`, -1.77%.
For `CCOC(=O)c1cnc2ccc(OCC)cc2c1N1CCN(C)CC1.Cl` the value was -47.8%; for `CN(C)C(=O)C(Sc1ccc(S(=O)(=O)N2CCCC2)cn1)c1ccccc1` (stereo not shown), -13.4%; for `CCCCn1c(=O)[nH]c(=O)c2c1nc(CN(C)Cc1cccc(OC)c1OC)n2CCC.O=C(O)C(=O)O`, 18.5%.
For the compound `CN(C)C(CNC(=O)/C=C/c1cccc(Cl)c1)c1ccccc1` (stereo not shown), the “hERG current change (%, negative = inhibition) at 10uM” value was -19.2%.
For `O=C(Cn1cnc2c(NC(=O)OCc3ccccc3)ncnc21)NCCN1CCOCC1` the value was 1.26%; for `COc1ccc(CCNC(=O)c2ccc(-c3ccc([N+](=O)[O-])cc3)o2)cc1OC`, -60.7%; for `CCCCCc1ccc(-c2ccc(OC)cc2)nc1`, 19.7%.
